Among all 290,000 compounds or so, about 140 (0.048%) were called active.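 How the source made its calls: active means activation above 40% with more than 50 cells counted in the well; inconclusive means wells holding fewer than 50 cells, flagged as toxic or sparse; inactive means the rest.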 The list comes from a sample in which actives are over-represented; it also holds similar structures and randomly drawn compounds.
Experiments:
[1] = GPR55 agonists via beta-arrestin recruitment, primary screen, imaging, U2OS cells, beta-arrestin-GFP redistribution (AID 1961); conditions: measured here: cytotoxicity, cells analyzed, at 10 µM;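 further: U2OS osteosarcoma cells stably expressing GPR55 and beta-arrestin-GFP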;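 on activation: plate controls were DMSO negative control for no effect and LPI positive control for full effect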
[2] = biological target: G-protein coupled receptor 55 (Homo sapiens) (UniProt Q9Y2T6); assay: as above; conditions: at 10 µM, stronger effect = higher value
G-protein coupled receptor 55 (Homo sapiens), sequence (Q9Y2T6 whole entry, looked up): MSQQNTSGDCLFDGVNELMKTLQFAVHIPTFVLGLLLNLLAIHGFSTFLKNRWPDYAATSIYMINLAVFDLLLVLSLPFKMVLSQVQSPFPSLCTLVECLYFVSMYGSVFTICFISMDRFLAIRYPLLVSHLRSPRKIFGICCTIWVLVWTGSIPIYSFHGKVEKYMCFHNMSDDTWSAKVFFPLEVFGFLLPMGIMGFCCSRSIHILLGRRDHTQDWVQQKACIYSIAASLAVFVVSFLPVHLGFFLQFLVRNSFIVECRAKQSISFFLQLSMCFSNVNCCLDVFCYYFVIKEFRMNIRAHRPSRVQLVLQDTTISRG

For `C(=C\c1ccco1)/C1=NN(c2ccccc2)C(c2ccco2)C1` (configuration not stated), the cell count [1] was 324 cells and the activation [2] was 27.4% (inactive).
For `Cc1ccc(SC[C@H](CC(C)C)N2CCN(CCc3ccccc3)CCC2=O)cc1`, the cell count [1] was 305 cells and the activation [2] was 193% (active).
In the case of `CC(C)N1CCC(NC(=O)Nc2ccc3c(c2)OCO3)CC1`, the cell count [1] was 361 cells and the activation [2] was 0.1% (inactive).
With `COc1ccc(CNc2nc(-c3cccnc3)nn2S(C)(=O)=O)cc1` the cell count [1] was 258 cells and the activation [2] was 1.3% (inactive).
With `CC(NC(=O)Cn1nc(C(F)(F)F)c2c1CCC2)c1ccccc1` (configuration not stated) the cell count [1] was 371 cells and the activation [2] was -0.2% (inactive).
In the case of `COc1ccc(OCc2n(CC(=O)OC3CC(C)CCC3C(C)C)c3ccccc3[n+]2C)cc1` (configuration not stated), the cell count [1] was 350 cells and the activation [2] was 25.5% (inactive).
For `Cc1ccc(C(=O)NC2(C(F)(F)F)NC(=O)N(c3ccc(Cl)cc3)C2=O)cc1` (configuration not stated), the cell count [1] was 333 cells and the activation [2] was -0.3% (inactive).
For `COc1ccc(NC(=O)Cn2c(CCC(=O)O)ccc2-c2ccccc2)cc1`, the cell count [1] was 413 cells and the activation [2] was 0.2% (inactive).
For `O=C(C1CCCN(S(=O)(=O)c2cccc3nsnc23)C1)N1CCCCCC1` (configuration not stated), the cell count [1] was 250 cells and the activation [2] was 0.1% (inactive).
With `Cn1c(=O)c(C(=O)COC(=O)c2cc(-c3ccco3)nc3ccccc23)c(N)n(CC2CC2)c1=O` the cell count [1] was 375 cells and the activation [2] was 59.6% (active).
In the case of `CCOc1ccc(S(=O)(=O)Nc2ccc(C(=O)N3CCCC3)cc2)cc1C(N)=O`, the cell count [1] was 319 cells and the activation [2] was 0% (inactive).
For `Cc1ccc(C(=O)N2CCN(c3ccccn3)CC2)cc1Cl`, the cell count [1] was 384 cells and the activation [2] was -0.2% (inactive).
With `CC(=O)Nc1nc(SCC(=O)Nc2nnc(C)s2)[nH]c(=O)c1NC(=O)c1cccs1` the cell count [1] was 243 cells and the activation [2] was 0.7% (inactive).
For `Cc1cccc2nc(COc3ccc4ccccc4c3Br)cn12`, the cell count [1] was 340 cells and the activation [2] was 0.4% (inactive).
With `Cc1ccc(NC(=S)Nc2ccc(S(=O)(=O)Nc3ncccn3)cc2)c(C)c1` the cell count [1] was 327 cells and the activation [2] was -0.2% (inactive).
For `CN1/C(=C\C(=S)NC(=O)c2ccccc2Cl)C(C)(C)c2ccccc21`, the cell count [1] was 357 cells and the activation [2] was -0.2% (inactive).
In the case of `O=C(OCc1cc(=O)n2c(n1)sc1ccccc12)c1ccc2c(=O)n3c(nc2c1)CCC3`, the cell count [1] was 323 cells and the activation [2] was -0.1% (inactive).
For `COc1ccc(C(=O)NCC(=O)N/N=C/c2cccnc2)cc1OC`, the cell count [1] was 322 cells and the activation [2] was -0.2% (inactive).
For `CC1=NNC(=O)/C1=C\c1cn(-c2ccccc2)nc1-c1ccc(Cl)cc1`, the cell count [1] was 376 cells and the activation [2] was 30.2% (inactive).
For `CC(C)OCCCNC(=O)Cc1ccc(F)cc1`, the cell count [1] was 376 cells and the activation [2] was -0.2% (inactive).
For `Cc1ccc(N(CC(=O)NC2CCCC2)C(=O)Cn2nnc(-c3ccccc3F)n2)cc1`, the cell count [1] was 388 cells and the activation [2] was 0% (inactive).
With `CCC(=O)Nc1ccc(OC)cc1OC` the cell count [1] was 375 cells and the activation [2] was -0.2% (inactive).
With `Fc1cccc(NCCc2c[nH]c3ccccc23)n1` the cell count [1] was 334 cells and the activation [2] was -0.2% (inactive).
In the case of `Cc1cccc(N(CC(=O)Nc2c(C)n(C)n(-c3ccccc3)c2=O)S(C)(=O)=O)c1C`, the cell count [1] was 361 cells and the activation [2] was 0% (inactive).
For `CCOCCCNc1nc2c(C)cccn2c(=O)c1/C=C1\SC(=S)N(CC(C)C)C1=O`, the cell count [1] was 348 cells and the activation [2] was 1% (inactive).
For `CC(C)(C)C1=CC=C(C(C)(C)C)C(=O)C1=O`, the cell count [1] was 365 cells and the activation [2] was 24.1% (inactive).
In the case of `Cc1ccc(C)c(CN2C(=O)c3ccccc3S(=O)(=O)c3ccc(C(=O)N4CCN(C)CC4)cc32)c1`, the cell count [1] was 338 cells and the activation [2] was -0.2% (inactive).
In the case of `c1ccc(-c2cn3nc(-c4ccccc4)c(-c4ccccc4)nc3n2)cc1`, the cell count [1] was 374 cells and the activation [2] was 0.6% (inactive).
With `CCOC(=O)CS(=O)(=O)c1nc(-c2ccccc2)cc(C(F)(F)F)n1` the cell count [1] was 302 cells and the activation [2] was 49.8% (active).
In the case of `Cc1ccc(C(=O)NC(=S)/C=C2\N(C)c3ccccc3C2(C)C)cc1`, the cell count [1] was 272 cells and the activation [2] was 0.2% (inactive).
With `O=C(Cn1nc(-c2ccco2)ccc1=O)Nc1cc(C(F)(F)F)ccc1Cl` the cell count [1] was 369 cells and the activation [2] was -0.1% (inactive).
In the case of `O=C1c2ccccc2C(=O)N1Cc1cccnc1`, the cell count [1] was 406 cells and the activation [2] was -0.2% (inactive).
With `CCOc1ccccc1CNC(=O)CCc1cn(CC)c2ccccc12` the cell count [1] was 381 cells and the activation [2] was 0.3% (inactive).
With `CCc1nnc2n1N=C(c1ccc(Cl)cc1Cl)CS2` the cell count [1] was 325 cells and the activation [2] was -0.1% (inactive).
In the case of `Cc1c(C2N3CC4(C)CN2CC(C)(C3)C4=O)c2ccccc2n1C` (configuration not stated), the cell count [1] was 309 cells and the activation [2] was 0.1% (inactive).
With `Cc1ccc(C(=O)N2CCN(c3ccccn3)CC2)cc1C` the cell count [1] was 396 cells and the activation [2] was -0.1% (inactive).
In the case of `CC(C)Cn1c(N)c(C(=O)COC(=O)c2cc(-c3ccco3)nc3ccccc23)c(=O)n(C)c1=O`, the cell count [1] was 285 cells and the activation [2] was -0.1% (inactive).
In the case of `O=C(N/N=C\c1cccnc1)c1ccc(Cl)cc1Cl`, the cell count [1] was 331 cells and the activation [2] was 0.3% (inactive).
With `Cc1ccc(-c2ccc(CO)o2)cc1N` the cell count [1] was 282 cells and the activation [2] was -0.3% (inactive).
For `COc1ccc(Cl)cc1NC(=O)CSc1nnc(COc2ccccc2)n1C`, the cell count [1] was 350 cells and the activation [2] was 0.2% (inactive).
With `c1ccc(-c2cnn3nnnc3n2)cc1` the cell count [1] was 327 cells and the activation [2] was 0.2% (inactive).
With `O=[N+]([O-])c1ccc(N/N=C/c2sc(N3CCOCC3)nc2-c2ccccc2)c(S(=O)(=O)Nc2ccccc2Cl)c1` the cell count [1] was 413 cells and the activation [2] was 22.5% (inactive).
With `CCC1Sc2ccc(S(=O)(=O)CCC(=O)Nc3cc(C)ccn3)cc2NC1=O` (configuration not stated) the cell count [1] was 341 cells and the activation [2] was -0.1% (inactive).
With `CNc1nc(-c2ccc(Cl)cc2)cs1` the cell count [1] was 302 cells and the activation [2] was -1% (inactive).
For `Cc1nnc(SC(C)C)n(N)c1=O`, the cell count [1] was 256 cells and the activation [2] was -1.1% (inactive).
For `Cc1ccccc1NC(=O)NC1CCCCC1C` (configuration not stated), the cell count [1] was 353 cells and the activation [2] was 0.4% (inactive).
For `CC(C)c1ccc(/C=C/C(=O)NC2=NCCS2)cc1`, the cell count [1] was 384 cells and the activation [2] was 0% (inactive).
For `CN(C)c1ccnc(Nc2ccccc2)c1C#N`, the cell count [1] was 373 cells and the activation [2] was 0.3% (inactive).
For `FC(F)(F)c1cc(C(F)(F)F)c2ccc(N/N=C/c3ccccc3)nc2n1`, the cell count [1] was 408 cells and the activation [2] was -0.3% (inactive).
For `COc1ccc(NC(=O)NC2CCCCCCC2)c(OC)c1`, the cell count [1] was 240 cells and the activation [2] was -0.1% (inactive).
In the case of `O=C(O)c1cccc(CSc2ncn[nH]2)c1`, the cell count [1] was 346 cells and the activation [2] was 0.4% (inactive).
